In the supplement of paper PMC9262897, “Low-cost anti-mycobacterial drug discovery using engineered E. coli” (Nature Communications, 2022):
Where a name gives a salt, the structure may show the parent alone. ± gives the standard deviation of the averaged measurements.

What was measured:
Assay in all cases: growth (OD600 after 10 h); higher = more growth (less inhibition)
[1] = tested on: E. coli TESEC Alr+ wild-type control; details: compound 0.1 mM; raw OD600 reference: median of DMSO wells 0.241, cell-free background 0.041
Procedure: (§1)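 TESEC Mtb Alr E. coli, or the Alr+ wild-type control, in 384-well plates with Prestwick library compounds at 0.1 mM and 1% DMSO, across arabinose induction levels of 1E3 to 1E7 nM. Growth is read as OD600 after 10 h at 37 °C in triplicate biological replicates.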

E. coli TESEC Mtb Alr [2] = details: compound 0.1 mM
Procedure: as §1

E. coli TESEC Mtb Asd = details: compound 0.1 mM
Procedure: (§2)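 TESEC E. coli strains in which the native enzyme is deleted and replaced by arabinose-inducible Mtb Asd, DapB, CysH or TrpD, each grown in its selective medium. Strains were screened against the Prestwick library at 0.1 mM and 1% DMSO in 384-well format at low and high arabinose induction. Growth is read as OD600 after 10 h in triplicate.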

E. coli TESEC Mtb DapB = details: compound 0.1 mM
Procedure: as §2

[3] = tested on: E. coli TESEC Alr+ wild-type control; details: compound 0.1 mM; raw OD600 reference: median of DMSO wells 0.49, cell-free background 0.052
Procedure: (§3)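 TESEC Mtb Alr E. coli (ΔaraC ΔtolC ΔentC Δalr ΔdadX, arabinose-inducible Mtb Alr) or the Alr+ wild-type control strain, grown in defined M9-fructose medium without D-alanine in 96-well plates with Prestwick library compounds at 0.1 mM and 1% DMSO. Low Alr induction is 0.1 µM arabinose and high induction is 10 mM arabinose.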

E. coli TESEC Mtb Alr [4] = details: compound 0.1 mM; remark: listed apart in the source
Procedure: as §3

[5] = arabinose 1000 nM, raw OD600 reference: median of DMSO wells 0.294, cell-free background 0.041
[6] = arabinose 10000 nM, raw OD600 reference: median of DMSO wells 0.264, cell-free background 0.041
[7] = arabinose 100000 nM, raw OD600 reference: median of DMSO wells 0.201, cell-free background 0.041
[8] = arabinose 1000000 nM, raw OD600 reference: median of DMSO wells 0.193, cell-free background 0.041
[9] = arabinose 10000000 nM, raw OD600 reference: median of DMSO wells 0.146, cell-free background 0.041
[10] = arabinose induction (level): High, raw OD600 reference: median of DMSO wells 0.331, cell-free background 0.041
[11] = arabinose induction (level): Low, raw OD600 reference: median of DMSO wells 0.417, cell-free background 0.041
[12] = arabinose induction (level): High, raw OD600 reference: median of DMSO wells […], cell-free background 0.041
[13] = arabinose induction (level): Low, raw OD600 reference: median of DMSO wells 0.227, cell-free background 0.041
[14] = arabinose 100 nM, raw OD600 reference: median of DMSO wells 0.413, cell-free background 0.052
[15] = arabinose 10000000 nM, raw OD600 reference: median of DMSO wells […], cell-free background 0.052

Structure (SMILES)	growth [1]	growth (E. coli TESEC Mtb Alr [2]; [5])	growth (E. coli TESEC Mtb Alr [2]; [6])	growth (E. coli TESEC Mtb Alr [2]; [7])	growth (E. coli TESEC Mtb Alr [2]; [8])	growth (E. coli TESEC Mtb Alr [2]; [9])	growth (E. coli TESEC Mtb Asd; [10])	growth (E. coli TESEC Mtb Asd; [11])	growth (E. coli TESEC Mtb DapB; [12])	growth (E. coli TESEC Mtb DapB; [13])	growth [3]	growth (E. coli TESEC Mtb Alr [4]; [14])	growth (E. coli TESEC Mtb Alr [4]; [15])
CCCC(=O)Nc1ccc(OCC(O)CNC(C)C)c(C(C)=O)c1 (stereo not drawn) [Acebutolol hydrochloride]	0.239 ± 0.008	0.305 ± 0.011	0.257 ± 0.0087	0.202 ± 0.014	0.174 ± 0.0073	0.1572 ± 0.0014	0.264 ± 0.04	0.413 ± 0.007	0.197 ± 0.025	0.265 ± 0.067	0.46 ± 0.044	0.411 ± 0.0058	0.354 ± 0.01
CC[N+](CC)(CC(=O)Nc1c(C)cccc1C)Cc1ccccc1 [Denatonium benzoate]	0.216 ± 0.0039	0.27 ± 0.0093	0.254 ± 0.006	0.182 ± 0.034	0.173 ± 0.014	0.132 ± 0.0092	0.401 ± 0.018	0.46 ± 0.0089	0.189 ± 0.015	0.224 ± 0.024	0.439 ± 0.016	0.402 ± 0.018	0.338 ± 0.02
CCCCNc1c(C(=O)OCC)c(C)nc2c1cnn2CC [Tracazolate hydrochloride]	0.15 ± 0.017	0.203 ± 0.049	0.13 ± 0.037	0.197 ± 0.051	0.077 ± 0.031	0.168 ± 0.031	0.165 ± 0.017	0.179 ± 0.014	0.156 ± 0.0092	0.194 ± 0.0047	0.335 ± 0.024	0.366 ± 0.0077	0.186 ± 0.042
CN1[C@@H]2CC[C@H]1C[C@@H](OC(=O)c1c[nH]c3ccccc13)C2 [Tropisetron HCl]	0.224 ± 0.0054	0.294 ± 0.0064	0.273 ± 0.0034	0.216 ± 0.036	0.177 ± 0.0038	0.158 ± 0.0026	0.305 ± 0.044	0.319 ± 0.034	0.219 ± 0.02	0.264 ± 0.05	0.53 ± 0.08	0.402 ± 0.012	0.359 ± 0.0044
CN1CCN(C(c2ccccc2)c2ccc(Cl)cc2)CC1 (stereo not drawn) [Chlorcyclizine hydrochloride]	0.179 ± 0.0072	0.215 ± 0.021	0.174 ± 0.021	0.178 ± 0.0045	0.07137 ± 0.00015	0.1236 ± 0.00055	0.149 ± 0.0065	0.221 ± 0.0041	0.205 ± 0.014	0.261 ± 0.032	0.4416 ± 0.0038	0.4163 ± 0.0041	0.222 ± 0.033
CCCCNc1cc(C(=O)O)cc(S(N)(=O)=O)c1Oc1ccccc1 [Bumetanide]	0.234 ± 0.0058	0.261 ± 0.021	0.251 ± 0.0081	0.167 ± 0.018	0.159 ± 0.0062	0.138 ± 0.0095	0.226 ± 0.01	0.449 ± 0.062	0.209 ± 0.027	0.215 ± 0.038	0.492 ± 0.048	0.426 ± 0.0046	0.333 ± 0.02
c1ccc(C2CN3CCSC3=N2)cc1 (stereo not drawn) [Tetramisole hydrochloride]	0.244 ± 0.003	0.303 ± 0.011	0.259 ± 0.0099	0.242 ± 0.045	0.176 ± 0.0046	0.16 ± 0.0039	0.257 ± 0.033	0.358 ± 0.046	0.203 ± 0.02	0.252 ± 0.035	0.529 ± 0.087	0.408 ± 0.014	0.316 ± 0.015
N=C(N)NC(=O)Cc1c(Cl)cccc1Cl [Guanfacine hydrochloride]	0.241 ± 0.0058	0.287 ± 0.0063	0.26 ± 0.0052	0.236 ± 0.018	0.143 ± 0.0065	0.165 ± 0.0022	0.43 ± 0.13	0.444 ± 0.018	0.19 ± 0.015	0.214 ± 0.026	0.485 ± 0.018	0.406 ± 0.0086	0.329 ± 0.018
CC(=O)CC(c1ccc([N+](=O)[O-])cc1)c1c(O)c2ccccc2oc1=O (stereo not drawn) [Acenocoumarol]	0.244 ± 0.0011	0.298 ± 0.0045	0.2588 ± 0.0011	0.175 ± 0.0092	0.1675 ± 0.0012	0.139 ± 0.0017	0.26 ± 0.023	0.293 ± 0.051	0.175 ± 0.015	0.189 ± 0.0085	0.503 ± 0.0074	0.395 ± 0.011	0.323 ± 0.024
COc1ccc(-c2ccc3cc(C(=O)O)ccc3c2)cc1C12CC3CC(CC(C3)C1)C2 [Adapalene]	0.2339 ± 0.00031	0.282 ± 0.014	0.26 ± 0.0041	0.185 ± 0.013	0.223 ± 0.016	0.125 ± 0.0023	0.231 ± 0.0037	0.298 ± 0.079	0.193 ± 0.013	0.249 ± 0.028	0.483 ± 0.01	0.435 ± 0.014	0.402 ± 0.085
Clc1ccc(CO/N=C(\Cn2ccnc2)c2ccc(Cl)cc2Cl)c(Cl)c1 [Oxiconazole Nitrate]	0.0527 ± 0.0022	0.0489 ± 0.0051	0.0625 ± 0.0013	0.0581 ± 0.003	0.0621 ± 0.0011	0.0621 ± 0.0089	0.0621 ± 0.001	0.0577 ± 0.0051	0.0621 ± 0.0016	0.0618 ± 0.0051	0.0828 ± 0.0028	0.095 ± 0.058	0.0891 ± 0.0035
Cc1ccc(S(=O)(=O)NC(=O)NN2CCCCCC2)cc1 [Tolazamide]	0.256 ± 0.0047	0.293 ± 0.0069	0.281 ± 0.005	0.249 ± 0.0083	0.186 ± 0.012	0.17 ± 0.0032	0.293 ± 0.026	0.414 ± 0.05	0.214 ± 0.0044	0.235 ± 0.015	0.482 ± 0.053	0.398 ± 0.017	0.354 ± 0.014
CC/C(=C(\c1ccccc1)c1ccc(OCCN(C)C)cc1)c1ccccc1 [Tamoxifen citrate]	0.0423 ± 0.0005	0.0419 ± 0.002	0.048 ± 0.0005	0.0466 ± 0.0016	0.0485 ± 0.0015	0.0425 ± 0.00078	0.0517 ± 0.002	0.0526 ± 0.002	0.04873 ± 0.00038	0.0937 ± 0.078	0.0552 ± 0.015	0.0503 ± 0.00091	0.0549 ± 0.0014
N=C(N)NCC1COC2(CCCCC2)O1 (stereo not drawn) [Guanadrel sulfate]	0.241 ± 0.0075	0.296 ± 0.0091	0.258 ± 0.0067	0.204 ± 0.017	0.183 ± 0.0022	0.138 ± 0.0046	0.363 ± 0.079	0.368 ± 0.036	0.22 ± 0.023	0.227 ± 0.039	0.635 ± 0.012	0.406 ± 0.013	0.324 ± 0.012
CC1(C)O[C@@H]2[C@@H](CO[C@@]3(COS(N)(=O)=O)OC(C)(C)O[C@@H]23)O1 [Topiramate]	0.234 ± 0.0043	0.291 ± 0.0074	0.2714 ± 0.0027	0.18 ± 0.018	0.204 ± 0.0062	0.136 ± 0.0016	0.243 ± 0.055	0.295 ± 0.057	0.19 ± 0.01	0.203 ± 0.022	0.541 ± 0.075	0.4226 ± 0.0021	0.302 ± 0.0096
O=C(Oc1cccc2cccnc12)c1ccccc1 [Benzoxiquine]	0.222 ± 0.0051	0.264 ± 0.016	0.28 ± 0.0036	0.172 ± 0.014	0.198 ± 0.011	0.14 ± 0.01	0.316 ± 0.12	0.289 ± 0.017	0.182 ± 0.018	0.201 ± 0.015	0.505 ± 0.036	0.368 ± 0.016	0.281 ± 0.01
